FMDV antiviral = High Throughput Screening for Foot and Mouth Disease Virus Antivirals; FMDV antiviral cell-based qHTS; Potency, µM (titrated, usually from 57.9 µM), inactives show at the highest dose activity change, negative = inhibition, most hits filed as inhibitors; 1.2% of 410,000 active; AID 1159524, 2015; calls by dose curve; tested in HEK293T cells; further: read-out not given here; potency means the concentration at half of the fitted maximal effect; nearly all actives have a fitted effect of over 45% in size
HCV inh = qHTS Assay for Inhibitors of Hepatitis C Virus (HCV). Huh7.5.1 HCVcc-Cre infection, luciferase reporter, 44 h. Potency, µM (top dose mostly 41.8 µM), without a hit: at the highest dose activity change, negative = inhibition, actives largely listed as inhibitors. 3.4% of 340,000 active. AID 651820, 2012; active means well fitted inhibition curve with a large enough effect; inconclusive means small, poorly fitted or top-dose-only effect, or another doubt; inactive means no such curve, though single readings can be large or run the other way; further: potency means the concentration at half of the fitted maximal effect
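Luciferase read-out (15 sec integration) after a 15 min room-temperature substrate step quantifies HCVcc-Cre infection. Cells, 1,000 per well, had compound added 4 h post-plating, then virus at ~0.5 moi, and were cultured 44 h.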
HCMV antiviral = qHTS Assay for inhibitors of the human cytomegalovirus (HCMV); 4.5% of 410,000 active; HFF cells, HCMV-luciferase reporter, 72 h; active compounds read low; AID 1259415, 2018; activity change, negative = inhibition, % at 57.5 µM; in the data active means activity change below about -60%; inconclusive means no clear call, values can overlap the other calls; inactive means above about -39%
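Human foreskin fibroblasts infected with luciferase-reporter HCMV at MOI 1 PFU/cell, compounds at two doses. Luciferase measured 72 h post infection; normalized to buffer-only basal and Salinomycin (10uM) controls.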
Marburg entry inh = qHTS for inhibitors of binding or entry into cells for Marburg Virus; 1.8% of 300,000 active; Marburg virus pseudotyped entry inhibition, cell reporter; Potency, µM (highest dose often 37.8 µM), inactives show top-dose activity change, negative = inhibition, most hits filed as inhibitors; calls by dose curve; tested in HEK293 cells; further: potency means the concentration at half of the fitted maximal effect
Lassa entry inh = qHTS for Inhibitors of binding or entry into cells for Lassa Virus | Potency, µM (highest dose often 37.9 µM), for inactives: at the top dose activity change, negative = inhibition, actives largely listed as inhibitors | 1.2% of 300,000 active | Lassa virus pseudotype entry inhibition, cell reporter; calls by dose curve; tested in HEK293 cells; further: potency means the concentration at half of the fitted maximal effect; nearly all actives have a fitted effect of over 50% in size
Starred values were filed as active, the others as inactive; [ ] = dose if it differs, or a comment. The list is not random: actives were taken first. Their share in the collection is about 7.9%. On the % scale 0 is the no-effect control and ±100 the full control effect.

How did CCOC(=O)c1c(NC(=O)C(c2ccccc2)c2ccccc2)sc2c1C1CCN2CC1 do in these assays?
FMDV antiviral: -18%; HCV inh: inconclusive; HCMV antiviral: -65*; Marburg entry inh: -76%; Lassa entry inh: inconclusive

Results for Cn1cnc([N+](=O)[O-])c1Sc1ncnc2nc[nH]c12 ?
FMDV antiviral: inconclusive; HCV inh: 17%; HCMV antiviral: 0; Marburg entry inh: 18µM*; Lassa entry inh: inconclusive

How did S=C(NNc1ccnc2cc(Cl)ccc12)Nc1ccccc1Cl do in these assays?
FMDV antiviral: inconclusive; HCV inh: inconclusive; HCMV antiviral: -24; Marburg entry inh: inconclusive; Lassa entry inh: inconclusive

Results for Cc1cc(C)c(-c2csc(NC(=O)c3n[nH]c(=O)c4ccccc34)n2)c(C)c1 ?
FMDV antiviral: inconclusive; HCV inh: inconclusive; HCMV antiviral: -73*; Marburg entry inh: inconclusive; Lassa entry inh: inconclusive

How did COc1ccc(N=C2SC(CC(=O)Nc3ccc(F)cc3)C(=O)N2Cc2ccco2)cc1 (stereo unspecified) do in these assays?
FMDV antiviral: -26%; HCV inh: -2%; HCMV antiviral: -27; Marburg entry inh: -8%; Lassa entry inh: inconclusive

Results for CC(C)c1ccc(/C=C2\SC(=S)N(CCC(=O)NCCCn3ccnc3)C2=O)cc1 ?
FMDV antiviral: 2%; HCV inh: inconclusive; HCMV antiviral: -97*; Marburg entry inh: inconclusive; Lassa entry inh: inconclusive

What do the screens show for `CCn1c2ccccc2c2cc(NC(=O)COC(=O)Cc3cn4ccsc4n3)ccc21`?
FMDV antiviral: -12%; HCV inh: 5.6µM*; HCMV antiviral: 16; Marburg entry inh: -8%; Lassa entry inh: -1%

Results for COc1ccccc1-c1c(C)c(C)nc(N)c1C#N ?
FMDV antiviral: -1%; HCV inh: 13%; HCMV antiviral: -72*; Marburg entry inh: 17%; Lassa entry inh: 17%

What do the screens show for `COC(=O)C1=C(C(=O)OC)[C@@H]2N(Cc3ccccc3)c3ccccc3[C@@]23C[C@@H](C(=O)OC)N(C(=O)NCc2ccccc2)C3=C1`?
Marburg entry inh: 16%[14.2 µM]

Results for O=C(Sc1cccc2cccnc12)c1ccccc1Br ?
HCMV antiviral: -97*

How did COC(=O)C1=C(C)N(Cc2ccc(C(F)(F)F)cc2)C(=NCc2ccc3c(c2)OCO3)NC1c1ccccc1 (stereo unspecified) do in these assays?
HCMV antiviral: -100*

What do the screens show for `CC(=O)Nc1nonc1-c1nnc(SCC(=O)Nc2ccccc2Cl)n1C`?
FMDV antiviral: 16%; HCMV antiviral: -2; Marburg entry inh: -17%[46.1 µM]; Lassa entry inh: -2%[46.1 µM]

How did S=C(NCCc1ccccn1)Nc1ccccc1Cl do in these assays?
FMDV antiviral: 50%; HCV inh: -2%; HCMV antiviral: 43

What do the screens show for `COc1ccc(NC(=O)C(=O)NCCc2ccccc2)cc1OC`?
FMDV antiviral: -16%; HCMV antiviral: -64*; Marburg entry inh: 4%[46.1 µM]; Lassa entry inh: 18%[46.1 µM]

How did FC(F)(F)c1ccc(CN2C[C@@H]3C(c4ccc(Cl)nc4)C4(c5cccnc5)CC3(C4)[C@H]2c2ccccc2)cc1 (stereo partly specified) do in these assays?
FMDV antiviral: inconclusive; HCV inh: -8%; HCMV antiviral: -67*

How did Nc1nc(Cl)nc2c1ncn2[C@@H]1O[C@H](COP(=O)(O)OP(=O)(O)OP(=O)(O)O)[C@H](O)[C@H]1O do in these assays?
Marburg entry inh: 44%

What do the screens show for `COc1ccccc1-c1ccnc(-n2ncc(C(=O)NCCc3ccccn3)c2C)n1`?
FMDV antiviral: 28%

What do the screens show for `C=C(C)COc1ccc(-c2n[nH]c(C)c2-c2ccc(Br)cc2)c(O)c1`?
HCV inh: inconclusive; HCMV antiviral: -77*; Marburg entry inh: inconclusive; Lassa entry inh: 0.37µM*

What do the screens show for `Clc1ccc(OCc2nc3ccccc3[nH]2)cc1`?
FMDV antiviral: 6%; HCV inh: 11µM*; HCMV antiviral: 37; Marburg entry inh: inconclusive; Lassa entry inh: inconclusive

What do the screens show for `COc1ccc(Nc2sc(C(=O)c3ccc(Cl)cc3)c(N)c2C(=O)Nc2ccccc2OC)cc1`?
FMDV antiviral: -24%; HCV inh: inconclusive; HCMV antiviral: inconclusive; Marburg entry inh: inconclusive; Lassa entry inh: -28%

How did Cc1ccc([C@@H]2[C@@H]3C(=O)N(C)C(=O)[C@@H]3[C@]3(C)C(=O)N(Cc4ccccc4)CC(=O)N23)o1 do in these assays?
FMDV antiviral: 25%; HCV inh: -14%

What do the screens show for `Cc1ccccc1COc1ccc(/C(O)=C2\C(=O)C(=O)N(CCCn3ccnc3)[C@H]2c2ccco2)cc1`?
Marburg entry inh: 21%

What do the screens show for `CN(C)CCN(C(=O)c1ccc2ccccc2c1)c1nc2cc3c(cc2s1)OCCO3`?
FMDV antiviral: 13%; HCMV antiviral: 97; Marburg entry inh: inconclusive; Lassa entry inh: -29%

Results for CCC(=NCc1cc(OC)cc(OC)c1)c1c(O)n(C2CCCCC2)c(=O)[nH]c1=O ?
FMDV antiviral: inconclusive; HCV inh: inconclusive; HCMV antiviral: 13

What do the screens show for `CCOC(=O)c1sc(NC(=O)Nc2ccccc2)cc1C`?
FMDV antiviral: 38%; HCV inh: inconclusive; HCMV antiviral: -24; Marburg entry inh: 16µM*; Lassa entry inh: 14µM*

What do the screens show for `COc1ccc2[nH]cc(CCN=C(NC(=O)c3ccccc3OC)Nc3nc(C)cc(C)n3)c2c1`?
FMDV antiviral: inconclusive; HCMV antiviral: -96*; Marburg entry inh: inconclusive; Lassa entry inh: inconclusive

How did CCOc1cccc2sc(N(CCN(C)C)C(=O)/C=C/c3cccs3)nc12 do in these assays?
FMDV antiviral: inconclusive; HCV inh: 32µM*; Marburg entry inh: inconclusive; Lassa entry inh: inconclusive

Results for Cc1cc2nc(-c3ccc(SCC(=O)Nc4nccs4)nc3)[nH]c2cc1C ?
FMDV antiviral: -7%; HCV inh: 7%; HCMV antiviral: inconclusive; Marburg entry inh: 22%; Lassa entry inh: inconclusive

What do the screens show for `Nc1nc2c([N+](=O)[O-])cccc2s1`?
FMDV antiviral: -2%; HCV inh: 4%; HCMV antiviral: 27

How did CCN(Cc1ccncc1)C(=S)Nc1ccc(Cl)cc1 do in these assays?
FMDV antiviral: 2%; HCV inh: -21%; HCMV antiviral: -28; Marburg entry inh: 6%[46.1 µM]; Lassa entry inh: 5%[46.1 µM]

How did COc1ccc(CCN(C)C(=O)c2cccc(S(=O)(=O)N3CCN(c4ccc(F)cc4)CC3)c2)cc1OC do in these assays?
FMDV antiviral: inconclusive; HCV inh: 2.8µM*; HCMV antiviral: inconclusive

How did COc1ccc2sc(-c3ccccc3OC)c(-c3ccc(SC)cc3)c2c1 do in these assays?
FMDV antiviral: -1%; HCMV antiviral: -9

Results for COc1ccccc1CC(=O)Nc1sc2c(c1C(N)=O)CCCC2 ?
FMDV antiviral: -14%; HCV inh: 20µM*; HCMV antiviral: 48; Marburg entry inh: -20%[46.1 µM]; Lassa entry inh: inconclusive

Screening results deposited in PubChem by National Center for Advancing Translational Sciences (NCATS).
